Source: PubChem BioAssay AID492964 (The Scripps Research Institute Molecular Screening Center, 2010)
The whole screen tested about 1,800 compounds, of which about 880 (49%) were called active. So high a share suggests a set chosen from earlier hits. These entries were drawn from the full list. A number with no mark means an inactive call. No stated cut-off is given here; in the data, active means inhibition above about 55%; inactive means the rest.

Target: Orexin/Hypocretin receptor type 1 (Homo sapiens) (UniProt O43613)
Test: HCRTR1 receptor blockers, retested hits – cell-based, HTRF, confirmation (AID 492964);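 further: CHO cells expressing OX1R stimulated with orexin A at about EC80; 0% = agonist challenge alone and 100% = reference antagonist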
Conditions: OX1R-expressing cells, HTRF antagonist assay; at 6.6 µM; hits give high values

Sequence of Orexin/Hypocretin receptor type 1 (Homo sapiens) (O43613 whole entry, looked up): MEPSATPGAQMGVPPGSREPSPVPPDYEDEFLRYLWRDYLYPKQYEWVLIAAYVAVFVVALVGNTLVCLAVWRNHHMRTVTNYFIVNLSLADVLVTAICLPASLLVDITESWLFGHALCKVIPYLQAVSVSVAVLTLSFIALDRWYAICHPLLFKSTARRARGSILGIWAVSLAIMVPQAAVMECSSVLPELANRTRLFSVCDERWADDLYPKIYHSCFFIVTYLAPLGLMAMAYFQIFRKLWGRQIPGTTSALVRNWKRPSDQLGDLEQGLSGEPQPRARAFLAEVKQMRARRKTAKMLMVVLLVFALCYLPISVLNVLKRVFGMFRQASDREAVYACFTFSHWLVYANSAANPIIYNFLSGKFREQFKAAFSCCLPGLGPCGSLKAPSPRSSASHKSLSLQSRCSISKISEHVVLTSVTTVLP

SMILES	inhibition
Cc1ccc2c(c1)nnc1nnc(SCC(=O)O)n12	63.9% (active)
CCC(=O)N(C)C(c1ccccc1Cl)c1nnnn1-c1c(C)cccc1C (stereo unspecified)	64% (active)
CCOc1ccc(CCNC(=O)C(CC)n2nc(C)n3c(cc4sccc43)c2=O)cc1OCC (stereo unspecified)	81.6% (active)
CC(=O)c1cccc(NC(=O)C2CCCN2S(=O)(=O)c2cccc3nsnc23)c1 (stereo unspecified)	101% (active)
O=C(Nc1ccccc1Cl)/C(Cl)=C(\Cl)S(=O)c1ccccc1 (stereo unspecified)	89.9% (active)
COc1ccc(S(=O)(=O)NC(C)c2ccccc2)cc1C(=O)N1CCCCC1 (stereo unspecified)	72.9% (active)
Cc1c(/C=N\NC(=O)c2cc3ccccc3o2)c2ccccc2n1C	83.1% (active)
O=C(Oc1ccccc1C(=S)N1CCCCC1)c1cc([N+](=O)[O-])cc([N+](=O)[O-])c1	35.2%
COc1ccc(CCn2c(NCCCN3CCOCC3)nc3c2c(=O)[nH]c(=O)n3C)cc1	15.3%
COc1cccc(/C=C/c2ccc3ccccc3n2)c1OC(C)=O	37.3%
NS(=O)(=O)c1ccc(CCNC(=O)c2ccc([N+](=O)[O-])cc2[N+](=O)[O-])cc1	84.6% (active)
N#CC(=C1SC=CS1)c1nc(-c2ccccc2)cs1	92.5% (active)
Cc1oc2c(c1C(=O)N1CCOCC1)C(=O)c1ccccc1C2=O	78.8% (active)
O=C(OC1CCOC1=O)c1ccc(-c2nc3ccccc3s2)s1 (stereo unspecified)	98.5% (active)
COc1cccc(/C=N/Nc2cc(C)nc(-c3ccccc3O)n2)c1O	92.3% (active)
Nc1nc(COC(=O)CCC(=O)c2ccc(Cl)cc2)nc(Nc2ccccc2)n1	38.7%
C[n+]1ccccc1C1CCCC/C1=N\Nc1ccc([N+](=O)[O-])cc1[N+](=O)[O-] (stereo unspecified)	35.2%
Cc1ccccc1S(=O)(=O)N1[C@@H](c2cccc(Cl)c2)C(C(=O)O)=CC[C@H]1c1ccc(Cl)cc1	87.4% (active)
O=C(/C=C/c1ccco1)Nc1cccc(-c2nc3ccccc3[nH]2)c1	59% (active)
COc1ccc(N(C)C(=O)CCS(=O)(=O)c2cccc3nsnc23)cc1	38.3%
COC(=O)N/N=C/c1c[n+]([O-])c2ccccc2[n+]1[O-]	69.1% (active)
Cc1ccc(Nc2nc(CSc3nnnn3-c3ccccc3)cc(=O)[nH]2)cc1	22.3%

SMILES	inhibition
S=c1[nH]nc(-c2cc(-c3ccccc3)n[nH]2)n1/N=C/c1c2ccccc2cc2ccccc12	60% (active)
Cc1cccc(NC(=O)Nc2cccc(Oc3c(F)c(F)c(F)c(F)c3F)c2)c1	35.4%
CCOc1ccc(NC(=O)CCS(=O)(=O)c2cccc3nsnc23)cc1	31.9%
CCn1c(=N)c(C(=O)NCCCOC)cc2c(=O)n3cccc(C)c3nc21	47.5%
CC(=O)N/N=C/c1cc2c(cc1[N+](=O)[O-])OCO2	34.2%
Cc1cc(-c2ccc(C)c(S(=O)(=O)NC(C)Cc3ccco3)c2)on1 (stereo unspecified)	30.2%
Nc1nc(-c2sc3nc4c(cc3c2N)CCCC4)nc(N2CCOCC2)n1	94.8% (active)
COc1cc2ccccc2cc1C(=O)Nc1ccc(N2CCOCC2)cc1	56.8% (active)
N#C/C(=C1\CCCN1)c1nc(-c2ccccc2)cs1	94% (active)
O=C(O)CCC(=O)Nc1nc2ccc([N+](=O)[O-])cc2s1	50.8%
Cc1ccc([C@@H]2CC=C(C(=O)O)[C@H](c3cccc(Cl)c3)N2S(=O)(=O)c2ccc(C)cc2)cc1	82.8% (active)
Cc1cccc(NS(=O)(=O)c2cccc(C(=O)NNC(=O)c3ccccc3O)c2)c1	30.5%
CN(C(=O)CSc1nnc(-c2n[nH]c3ccccc23)o1)c1ccccc1	35%
COc1cccc(C(=O)NC(=O)Nc2nc(C)cc(C(F)(F)F)n2)c1	57.7% (active)
CCn1c(C)nc2c1C(=O)c1ccccc1C2=O	69.9% (active)
O=C(NC(Cc1c[nH]c2ccccc12)C(=O)N/N=C/c1ccc(Br)cc1)c1cccs1 (stereo unspecified)	81.2% (active)
O=C(Nc1nnc(-c2ccccc2)o1)c1cc(-c2cccs2)nc2ccccc12	75.6% (active)
O=C(CN1C(=O)c2cccc3cccc(c23)C1=O)N1CCCCC1	33.8%
CCOc1ccc(/C=C/C(=O)OCC(=O)c2ccccc2OC)cc1OC	58.8% (active)
COCCNC(=O)Nc1ccc2nc(-c3ccco3)c(-c3ccco3)nc2c1	32.4%
COc1ccc2[nH]c(=O)c(CNc3ccc(C)c(C)c3)cc2c1	31.3%
O=C(Cc1ccccc1)N1CCN(S(=O)(=O)c2ccc([N+](=O)[O-])cc2)CC1	61.2% (active)

SMILES	inhibition
O=C(c1ccncc1)c1ccc([N+](=O)[O-])cc1	53.2%
Cc1cc(C(=O)NC2CCCc3c2cnn3-c2cccc(C)c2C)c(C)o1 (stereo unspecified)	63.8% (active)
O=C(Nc1ccc2sc3ccccc3c(=O)c2c1)c1ccccc1Cl	95.8% (active)
CC(C)(C)NC(=O)Cn1cnc2cc([N+](=O)[O-])ccc2c1=O	43.3%
Nc1ccc2nc3c(=O)[nH]c(=S)[nH]c3nc2c1	47.3%
COc1cccc(N=c2oc3c(C)ncc(CO)c3cc2C(N)=O)c1	51.7%
COCCCNC(=S)NC(=O)c1ccc([N+](=O)[O-])cc1	50.2%
O=C(Nc1cccc2cccnc12)c1cccc(N2C(=O)CCC2=O)c1	86.1% (active)
C/C(N)=C(/C#N)C(=O)COC(=O)c1cc(-c2ccc(C)cc2)nc2ccccc12	27.5%
CN1CCN(/N=C/c2ccc(-c3ccc([N+](=O)[O-])cc3)o2)CC1	26.4%
CCn1c(SCC(=O)c2ccc3ccccc3c2)nnc1-c1cccs1	81.2% (active)
CC(=O)Oc1ccc(C(C)=O)c2c1OCCO2	19.2%
Cc1cccn2c(=O)c3cc(C#N)c(=NC(=O)c4cccnc4)n(CC4CCCO4)c3nc12 (stereo unspecified)	44.2%
O=C(Nc1nnc(C2=COCCO2)o1)c1ccc([N+](=O)[O-])s1	49.7%
Nc1[nH][nH]c(=O)c1N=Nc1ccc2c(c1)OCO2	34.5%
O=C(N/N=C/c1sc(N2CCCCC2)nc1-c1cccs1)c1cccnc1	89.2% (active)
Cn1cnnc1Sc1ccc(S(C)(=O)=O)cc1[N+](=O)[O-]	42.5%
Cn1c(N)c(C(=O)COC(=O)c2ccc3ccccc3c2)c(=O)n(C)c1=O	63.3% (active)
CC(=O)Nc1ccc(Nc2c([N+](=O)[O-])cc(S(C)(=O)=O)cc2[N+](=O)[O-])cc1	46.9%
COc1ccc2sc(-c3ccc(N(C)C)cc3)c(C#CCO)c2c1	62.2% (active)
CCn1c(O)c(N=NC2=NC(=O)CS2)c2cc(C)ccc21	28.9%
COc1ccc(N2CC(C(=O)NCCN3C(=O)S/C(=C\c4cccnc4)C3=O)CC2=O)c(OC)c1 (stereo unspecified)	106% (active)

SMILES	inhibition
CC(C)(C)NC(=O)CN(C(=O)c1csnn1)c1ccccc1-c1ccccc1	55.5% (active)
COC(=O)c1sccc1NC(=O)CSc1ccccc1NS(=O)(=O)c1cc(Cl)ccc1Cl	67.1% (active)
COc1ccccc1N1CC(C(=O)Nc2ccc(S(=O)(=O)N3CCOCC3)cc2)CC1=O (stereo unspecified)	16.2%
O=C(N/N=C/c1c(Cl)[nH]c2ccccc12)c1sc2ccccc2c1Cl	92.5% (active)
N#Cc1nc(-c2cccc3ccccc23)oc1N	60.8% (active)
Cc1cc(=O)oc(C)c1C(=O)NCCN(C)Cc1ccccc1	12.3%
O=C(NCc1ccco1)C1CCCN(S(=O)(=O)c2cccc3nonc23)C1 (stereo unspecified)	16.2%
CC(NC(=O)c1cccc2ccccc12)c1ccc2c(c1)CCCC2 (stereo unspecified)	64.9% (active)
COc1cc(C(=S)N2CCOCC2)cc(OC)c1OC(=O)c1ccc([N+](=O)[O-])cc1[N+](=O)[O-]	88.1% (active)
CCOc1cc(/C=C(\C#N)c2nc(-c3cccs3)c(NC(C)=O)s2)ccc1O	73.3% (active)
COc1cccc(/C=N/NC(=O)c2[nH]nc3c2CCc2ccccc2-3)c1O	55% (active)
COc1ccc2oc(=O)c(C(=O)NCc3ccccn3)cc2c1	35.8%
COc1cc(OC)c(NC(=O)c2ccc(Br)o2)cc1Cl	66.4% (active)
CSCCC(NC(=O)c1cc([N+](=O)[O-])cc([N+](=O)[O-])c1)c1nc2ccccc2[nH]1 (stereo unspecified)	46.4%
c1ccc(-c2nc(NCc3ccco3)c3ccccc3n2)cc1	64% (active)
Cc1cc(C)cc(NC(=O)C2CCCN2S(=O)(=O)c2cccc3cccnc23)c1 (stereo unspecified)	88.2% (active)
C=CCn1c(SCC(=O)Nc2nc3ccccc3s2)nnc1-c1ccccc1O	76.1% (active)
CC(C)CC[n+]1ccn(C2=C([O-])c3ccccc3C(=O)/C2=N\S(=O)(=O)c2ccccc2)c1	51.6%
COC(=O)CNC(=O)c1ccc2c(c1)S(=O)(=O)c1ccccc1C2=O	63% (active)
COc1ccc(CCNC(=O)/C(C#N)=C2\N=C(NC(=O)c3cccs3)c3ccccc32)cc1	19.5%
